HT1080NT lethal: kills 2HG-producing HT-1080-NT fibrosarcoma cells; HT-1080-NT fibrosarcoma viability, CellTiter-Glo ATP luminescence, 48 h; Potency, µM (series often up to 46.1 µM), for inactives: top-dose activity, negative = less viability, most hits filed as cytotoxic; hit rate 1.6% among 360,000; AID 686970;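 also: NT is the 2HG producing partner of a matched IDH1 knockdown line; potency is read from the fitted curve at half-maximal effect; 0% = DMSO-treated cells and -100% = media-only wells without cells; nearly all actives have a fitted effect of over 55% in size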
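HT-1080-NT; 750 cells/well; 5% FBS RPMI; 48 h compound, 37 degrees C; CellTiter-Glo luminescence; curve fitting and curve-class assignment.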
HT1080 IDH1KD tx: HT-1080 IDH1 knockdown cell toxicity (counter line); HT-1080 IDH1 knockdown viability, ATP luminescence, 48 h; Potency, µM (titrated, usually from 46.1 µM), for inactives: at the highest dose activity, negative = toxicity, hits mostly cytotoxic; AID 686971; hit rate 2% among 360,000;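 also: potency is read from the fitted curve at half-maximal effect; 0% = DMSO wells and -100% = cell-free medium wells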
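After a 2 h attachment period, IDH1KD HT-1080 cells took pin-transferred compound for 48 h at 37 °C; ATP-based luminescence after 10 min room-temperature reagent incubation reported viability.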
uPA surface inh: inhibitors of cell surface uPA generation; hit rate 0.31% among 330,000; cell surface uPA generation assay, qHTS; Potency, µM (highest dose often 38.3 µM), without a hit: at the top dose activity change, negative = inhibition, actives largely listed as inhibitors; active = well fitted inhibition curve with a large enough effect; inconclusive = small, poorly fitted or top-dose-only effect; inactive = no such curve, though single readings can be large or run the other way; tested in mouse RAW 264.7 cells; also: potency is read from the fitted curve at half-maximal effect; nearly all actives have a fitted effect of over 55% in size
TDP1 cell CPT: DT40-hTDP1 cell growth loss with CPT; chicken DT40 Tdp1-/-;hTDP1 cells + 20 nM CPT, ATP luminescence, 48 h; Potency, µM (highest dose often 46.2 µM), for inactives: at the highest dose activity change, negative = growth inhibition, hits mostly inhibitors; hit rate 12% among 420,000; also: potency is read from the fitted curve at half-maximal effect; nearly all actives have a fitted effect of over 55% in size
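Chicken DT40 Tdp1-/- cells stably complemented with human TDP1 were seeded at 400 cells/well in medium containing 20 nM camptothecin, exposed to pin-transferred compounds, and grown at 37 °C for at least 48 hr. Viability was read as ATP luminescence.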
TDP1 cell noCPT: qHTS for Inhibitors of human tyrosyl-DNA phosphodiesterase 1 (TDP1): qHTS in cells in absence of CPT. DT40 Tdp1-/- hTDP1 cells, no CPT, ATP luminescence, 48 h. hit rate 15% among 420,000. Potency, µM (highest dose often 46.2 µM), without a hit: at the top dose activity change, negative = growth inhibition, most hits filed as inhibitors. AID 686978, 2013; also: potency is read from the fitted curve at half-maximal effect; nearly all actives have a fitted effect of over 55% in size
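Compound effects on proliferation are scored in DT40 Tdp1-/-;hTDP1 cells in the absence of CPT. ATP levels (CellTiter-Glo luminescence) are recorded after a ≥48 hr, 37 °C incubation.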
IL-1B inflam inh: blocks inflammasome-driven IL-1 beta release | THP-1 LPS/ATP IL-1B secretion, AlphaLISA, 16 h; hits give low values | activity change, % at 57.5 µM | hit rate 4.7% among 360,000; in the data active = activity change below about -50%; inconclusive = mostly about -30% to -49%
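THP-1 cells pretreated 1 hr with compounds (up to 57.5 uM final), then stimulated with LPS (250 ng/mL final) plus ATP (1.25 mM final); secreted IL-1B measured by AlphaLISA after 16 hr, decreased signal indicating inhibition.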
An asterisk follows results filed as active; ? = inconclusive; · = no result given; [ ] = remark or other dose. The list is not random: actives were taken first. Their share in the collection is about 19%. Unless noted, calls follow the shape of the dose curve; as a rule, active = well fitted curve in the direction sought with a large enough effect; inconclusive = small, poorly fitted or top-dose-only effect, or another doubt; inactive = no such curve, though single readings can be large; an effect the other way counts as inactive or inconclusive. Unless noted, % is scaled to controls: 0 for no effect and ±100 for the full control effect.

SMILES | HT1080NT lethal | HT1080 IDH1KD tx | uPA surface inh | TDP1 cell CPT | TDP1 cell noCPT | IL-1B inflam inh
N#CC(OC(=O)c1ccccc1)c1cccc([N+](=O)[O-])c1 (stereo not given) | -1.8% | 4.2% | 0.9% | 3.7% | -11.6% | 16.5
O=C(NCC(c1ccc2c(c1)OCO2)N1CCN(c2ccccc2F)CC1)c1ccccc1F (stereo not given) | · | · | · | 11.6µM* | 14.6µM* | ·
O=C1C=C(c2ccc(C(=O)O)c(Cl)c2)C[C@@H](c2ccc3c(c2)OCO3)C1 | 4.2% | 9.6% | 7.7% | -12.3% | -9.8% | 18.3
Cn1cnc(S(=O)(=O)N2CCC(C(=O)NCc3ccccc3)CC2)c1 | · | · | · | 23.0% | -14.1% | ·
CC(=O)Nc1ccc(-c2ccnc3c2CC(C)(C(=O)Nc2ccc(Cl)c(C(F)(F)F)c2)O3)cc1 (stereo not given) | ? | 16.4µM* | · | 14.6µM* | 23.1µM* | -20.6
CCOc1ccc(NC(=O)CCCNC(=O)Cn2cnc3sc(C)c(C)c3c2=O)cc1 | ? | ? | -0.6% | 1.0% | -24.5% | 8.8
CC(=O)N1c2ccc(S(=O)(=O)NCC3CCC(C(=O)Nc4cc(C)ccn4)CC3)cc2CC1C (stereo not given) | ? | ? | -4.1% | 18.4µM* | 16.4µM* | -78.5*
COc1ccc(-c2noc(CCC(=O)Nc3ccc4c(c3)OCCO4)n2)cc1 | -24.7% | -22.2% | 6.2% | 16.4µM* | 14.6µM* | -2.0
COc1cc(OC)c(NC(=O)N2CCc3cc(S(=O)(=O)N4CCC(C)CC4)ccc32)cc1Cl | · | · | · | 10.3µM* | 8.2µM* | ·
Cc1cccc(NC(=O)CN2CCC(NC(=O)C3CCCCC3)CC2)c1C | 19.5% | 8.5% | -1.8% | -20.2% | ? | 0.0
Cc1ccc2c(c1)CCCN2C(=O)c1cnn2c1NC(=C1CC1)C=C2C(F)F | · | · | · | 10µM* | 10µM* | ·
COc1cc(CNCCSc2nnnn2C)ccc1OCc1ccc(F)cc1 | · | · | · | 18.4µM* | 20.6µM* | ·
COc1ccccc1C(CNC(=O)CCNC(=O)c1ccccc1Cl)N1CCCC1 (stereo not given) | 5.1% | 8.0% | 1.2% | -0.3% | 1.9% | 1.0
Cc1ccc(-c2nnc(SCC(=O)N3CC(C)CC(C)C3)o2)cc1C (stereo not given) | 7.1% | 3.9% | 0.1% | 25.9µM* | 20.6µM* | 5.3
COc1cc(=O)n2c(c1C(=O)NCc1ccco1)CCN(Cc1cccc(C)n1)CC2 | · | · | · | 3.7%[9.04 µM] | 4.9% | ·
CC(=O)N1c2ccc(S(=O)(=O)NCC3CCC(C(=O)Nc4cc(C)ccc4C)CC3)cc2CC1C (stereo not given) | · | · | · | 23.1µM* | 18.4µM* | ·
CCc1c(CN2CCN(c3ccccc3F)CC2)csc1C | · | · | · | ? | 20.6µM* | ·
COc1cc(C(=O)Oc2cccc(C(=S)N3CCOCC3)c2)cc(OC)c1OC | -2.0% | -0.2% | 7.1% | -20.5% | -17.1% | -7.0
CC(NC(=O)COC(=O)c1ccco1)c1ccccc1 (stereo not given) | -4.3% | -1.1% | -2.8% | -7.0% | -4.7% | 0.2
CCCCNC(=O)c1nc(-c2cccnc2OC)oc1-c1ccc(Cl)cc1 | 16.7% | 17.1% | · | 16.4µM* | 23.1µM* | -3.0
COC(=O)COc1ccc(-c2ccc(F)cc2)cc1C=O | -26.2% | -3.7% | -5.0% | ? | ? | -12.1
COc1ccc(Nc2nc3ccc(Cl)cc3n3nnnc23)cc1OC | · | · | · | ? | 16.4µM* | ·
COCCCNC(=O)c1c(N)n(-c2ccc(S(N)(=O)=O)cc2)c2nc3ccccc3nc12 | -24.2% | ? | 13.3% | -12.1% | -16.4% | -13.4
COc1ccc(OC(=O)c2nc(SCc3ccccc3F)ncc2Cl)cc1 | · | · | · | -8.8% | -21.8% | ·
Cc1cn([C@H]2C[C@H](O)[C@@H](CNC(=O)[C@H](N)Cc3cn(COCc4ccccc4)cn3)O2)c(=O)[nH]c1=O | 2.4% | 2.6% | · | -1.3% | 0.3% | -13.5
SMILES | HT1080NT lethal | HT1080 IDH1KD tx | uPA surface inh | TDP1 cell CPT | TDP1 cell noCPT | IL-1B inflam inh
CCOC(=O)Cc1nc(-c2cccc(C(F)(F)F)c2)no1 | 14.7% | -1.9% | 0.7% | -0.8% | -3.1% | -20.1
COc1ccccc1N1CCN(CCOc2c(OC)cccc2OC)CC1 | -25.5% | -29.0% | -5.0% | 18.4µM* | ? | -4.4
CCCCCCc1ccc(N2C[C@H](Cc3ccccc3)[C@@H](CC(=O)NCc3ccc(OC)cc3)C2=O)cc1 | -25.4% | -5.7% | 7.7% | 12.6µM* | 12.6µM* | 0.0
CCc1cccc(NC(=O)CN(C)S(=O)(=O)c2ccc3c(c2)CCCN3C(C)=O)c1 | · | · | · | 20.6µM* | ? | ·
COc1ccc(C(CNC(=O)c2ccc(OCc3ccccc3)cc2)N2CCOCC2)cc1 (stereo not given) | 5.6% | -9.6% | 2.5% | ? | -18.0% | -21.2
C=CCc1cccc(/C=N/NC(=O)C[n+]2ccccc2)c1O | ? | ? | -11.0% | ? | ? | 265.9
C=CCNc1nc(Cl)nc(NCc2ccco2)n1 | 7.6% | 10.5% | -0.7% | -22.3% | -5.4% | 5.7
COc1ccccc1NC(=O)NNC(=O)C(C)Oc1ccc2ccccc2c1 (stereo not given) | 16.0% | 1.2% | 5.9% | -12.6% | 14.3% | -10.0
CCN(CC)S(=O)(=O)c1cccc(-c2nnc(SCC(N)=O)n2C)c1 | 7.0% | -3.4% | 3.2% | 16.3% | 1.4% | 9.7
Cc1nnc(N2C(=O)c3oc4ccccc4c(=O)c3C2c2ccc(F)cc2)s1 (stereo not given) | · | · | · | -1.8% | -0.4% | ·
COc1ccc2cc3cc(C(=O)N4CCCCCC4)oc3nc2c1 | -14.3% | -6.7% | -15.1% | ? | ? | ?
CCn1c2c(c3cc(OCC(C)C)ccc31)CCCC2=O | -25.1% | -25.6% | 13.7% | 16.4µM* | 20.6µM* | ?
CCc1ccc(NC(=O)c2cnn(-c3ccccc3)c2-n2cccc2)cc1 | · | · | · | 18.4µM* | ? | ·

From PubChem BioAssay
